Records with an inconclusive call do not appear. Entries that show only a call come without a potency. Activity calls are given as the source filed them. Calls follow the shape of the full dose curve; tested in HEK293 reporter line.
Potency is read from the fitted curve at half-maximal effect.

A short description of the first test: qHTS for Inhibitors of the Functional Ribonucleoprotein Complex (vRNP) of Lassa (LASV) Arenavirus: LASV Primary Screen - GLuc reporter signal (AID 1347082). Also: nearly all actives have a fitted effect of over 60% in size. The settings on record: LASV minigenome vRNP, Gaussia luciferase reporter; series mostly up to 57.5 µM. Background: Quantitative high-throughput screening tests each substance at several concentrations.
For `CC/C=C\CCCCCO`, the Potency entry was “inactive”. Still for that read-out and setting: with `CO[C@H]1C[C@H](O[C@H]2[C@H](C)O[C@@H](O[C@@H]3/C(C)=C/C[C@@H]4C[C@@H](C[C@]5(C=C[C@H](C)[C@@H](C6CCCCC6)O5)O4)OC(=O)[C@@H]4C=C(C)[C@@H](O)[C@H]5OC/C(=C\C=C\[C@@H]3C)[C@]54O)C[C@@H]2OC)O[C@@H](C)[C@@H]1O` the entry was “inactive”; with `COc1cc2cc(Oc3ccc4ccc(=O)oc4c3)c(=O)oc2cc1OC(C)=O`, “inactive”; with `CC(=Cc1ccccc1)C=C1SC(=S)N(CC(=O)O)C1=O`, “inactive”.

Consider `CC(=O)O`, for which the Potency result was “inactive”. Same read-out and setting: with `Cc1[nH]c(C=C2C(=O)Nc3ccc(S(=O)(=O)Cc4c(Cl)cccc4Cl)cc32)c(C)c1C(=O)N1CCC[C@H]1CN1CCCC1` the entry was “inactive”. In the case of `COC1=C(C)C(=O)O[C@]12C(=O)C(C)=C1CCCCN3[C@H]([C@@H]4C[C@H](C)C(=O)O4)CC[C@]132`, the Potency result was “inactive”. The same measure, in the same setting: with `O=C(O)C=Cc1ccc(Cn2ccnc2)cc1` the entry was “inactive”. The same measure, in the same setting: with `CCCCCCCCC=O` the entry was “inactive”. Consider `COc1ccc(-c2oc3ccccc3c(=O)c2O)cc1`, for which the Potency entry is “inactive”.

`CCCCCC1C(=O)CCC1CC(=O)OC` (stereo not drawn): the Potency entry was “inactive”. The same measure, in the same setting: the value for `CC(C)NC(=O)NC(C)C` was “inactive”; that for `N#CC(=C1Nc2ccccc2S1)c1ccnc(OCc2ccc(CN3CCOCC3)cc2)n1` was 7.69 µM (active); that for `C/C=C(/C)C(=O)O[C@@H]1c2cc3c(c4c2[C@@]2(CO4)C(=O)C(OC)=C(OC)C=C2C[C@@H](C)[C@H]1C)OCO3` was “inactive”. Consider `Cc1cnc(C)c(C)n1`, for which the Potency entry was “inactive”. Same read-out and setting: the value for `COc1cc(/C=C/c2ccccc2)cc(OC)c1` was “inactive”; that for `C/C=C(\C)C(=O)OC(C)(C)[C@H]1Cc2cc3ccc(=O)oc3cc2O1` was “inactive”; that for `C/C=C1/C[C@@H](C)[C@@](C)(O)C(=O)OCC2=CCN3CC[C@@H](OC1=O)[C@@H]23` was “inactive”. On the same count and under the same terms, the value for `CC(=O)OC[C@]1(OC(C)=O)C[C@@]23CC[C@H]4[C@@](C)(CCC[C@@]4(C)C(=O)O)[C@@H]2CC[C@@H]1C3` was “inactive”; that for `CS(C)(=O)=O` was “inactive”.

Turning to `CCOc1c2ccoc2nc2c(OC)c(OC)ccc12`, the Potency entry was “inactive”. As to `CC(=O)N1CCN(c2ccc(OCc3nn(C)c(C)c3-c3cccc4c(CCCOc5cc(C)c(Cl)c(C)c5)c(C(=O)O)n(Cc5cccnc5)c34)cc2)CC1`, the Potency result is “inactive”.

For `CC(C)CC(=O)O`, the Potency result was “inactive”.

A short description of a further test: qHTS for Inhibitors of the Functional Ribonucleoprotein Complex (vRNP) of Lassa (LASV) Arenavirus: Viability assay - alamar blue signal for LASV Primary Screen (AID 1347083). Also: nearly all actives have a fitted effect of over 80% in size. The settings on record: cell viability, alamar blue fluorescence (LASV minigenome counter-screen); series mostly up to 57.5 µM.
With `CC1(C)O[C@H]2C[C@@H]3[C@H]4CCC5=CC(=O)C=C[C@]5(C)[C@@]4(F)[C@@H](O)C[C@]3(C)[C@]2(C(=O)CO)O1`, the Potency entry was “inactive”. Same read-out and setting: the value for `O=C(O)/C=C/c1ccc2c(c1)OCO2` was “inactive”; that for `CC1(C)Oc2ccc3ccc(=O)oc3c2[C@@H](O)[C@H]1O` was “inactive”; that for `CC1(C)O[C@@H]1COc1c2ccoc2cc2oc(=O)ccc12` was “inactive”. On the same count and under the same terms, with `COc1ccc(/C=C/C(=O)O)cc1` the entry was “inactive”.

As for `CC(O)CC(=O)O` (stereo not drawn), the Potency entry is “inactive”. The same measure, in the same setting: the value for `O=C1CC(c2ccc(O[C@@H]3OC(CO)[C@@H](O)C(O)C3O)cc2)Oc2cc(O)ccc21` (stereo partly drawn) was “inactive”. Still for that read-out and setting: with `Nc1nc2c(ncn2[C@@H]2O[C@H](CO)[C@@H](O)[C@@H]2O)c(=O)[nH]1` the entry was “inactive”. As for `NC(=O)[C@H]1CCCN1C(=O)[C@H](Cc1cnc[nH]1)NC(=O)[C@@H]1CCC(=O)N1`, the activity change, negative = reduced viability is 6.52% [at 5.82 µM] (inactive). For the compound `COc1ccc(CCNC(=O)/C=C\c2ccccc2)cc1OC`, the Potency result was “inactive”.

Regarding `CCCCCCCOC(C)=O`, the Potency entry is “inactive”. Still for that read-out and setting: with `CC1=CC(C/C(C)=C/COc2ccc3ccc(=O)oc3c2)OC1=O` (stereo not drawn) the entry was “inactive”; with `C[C@]12CCC3C(CC[C@H]4C[C@@H](O)CC[C@]34C)C1C[C@@H](O)C2=O` (stereo partly drawn), “inactive”; with `CCCCCCCCCCCC(=O)OCC`, “inactive”. The same measure, in the same setting: with `CC1=CCC(O)(C(C)C)CC1` (stereo not drawn) the entry was “inactive”. In the case of `O=C1CCC[C@H]2[C@@H]3CCCN4CCC[C@H](CN12)[C@H]34`, the Potency entry is “inactive”. Still for that read-out and setting: the value for `CC(C)=CCC[C@](C)(O[C@@H]1O[C@H](CO)[C@@H](O)[C@H](O)[C@H]1O)[C@H]1CC[C@]2(C)[C@@H]1[C@H](O)C[C@@H]1[C@@]3(C)CC[C@H](O[C@@H]4O[C@H](CO)[C@@H](O)[C@H](O)[C@H]4O[C@@H]4O[C@H](CO)[C@@H](O)[C@H](O)[C@H]4O)C(C)(C)[C@@H]3[C@@H](O)C[C@]12C` was “inactive”.

As to `CC/C=C\CCCCCO`, the Potency result is “inactive”. Same read-out and setting: with `CO[C@H]1C[C@H](O[C@H]2[C@H](C)O[C@@H](O[C@@H]3/C(C)=C/C[C@@H]4C[C@@H](C[C@]5(C=C[C@H](C)[C@@H](C6CCCCC6)O5)O4)OC(=O)[C@@H]4C=C(C)[C@@H](O)[C@H]5OC/C(=C\C=C\[C@@H]3C)[C@]54O)C[C@@H]2OC)O[C@@H](C)[C@@H]1O` the entry was “inactive”; with `COc1cc2cc(Oc3ccc4ccc(=O)oc4c3)c(=O)oc2cc1OC(C)=O`, “inactive”. On the same count and under the same terms, with `CC(=Cc1ccccc1)C=C1SC(=S)N(CC(=O)O)C1=O` the entry was “inactive”; with `CC(=O)O`, “inactive”; with `Cc1[nH]c(C=C2C(=O)Nc3ccc(S(=O)(=O)Cc4c(Cl)cccc4Cl)cc32)c(C)c1C(=O)N1CCC[C@H]1CN1CCCC1`, “inactive”. As for `COC1=C(C)C(=O)O[C@]12C(=O)C(C)=C1CCCCN3[C@H]([C@@H]4C[C@H](C)C(=O)O4)CC[C@]132`, the Potency entry is “inactive”.

For the compound `O=C(O)C=Cc1ccc(Cn2ccnc2)cc1`, the Potency result was “inactive”.

Take `CCCCCCCCC=O`: the Potency result is “inactive”.

With `COc1ccc(-c2oc3ccccc3c(=O)c2O)cc1`, the Potency entry was “inactive”. Same read-out and setting: with `CCCCCC1C(=O)CCC1CC(=O)OC` (stereo not drawn) the entry was “inactive”.

Consider `CC(C)NC(=O)NC(C)C`, for which the Potency entry was “inactive”. Same read-out and setting: with `N#CC(=C1Nc2ccccc2S1)c1ccnc(OCc2ccc(CN3CCOCC3)cc2)n1` the figure was 4.32 µM (active); with `C/C=C(/C)C(=O)O[C@@H]1c2cc3c(c4c2[C@@]2(CO4)C(=O)C(OC)=C(OC)C=C2C[C@@H](C)[C@H]1C)OCO3`, “inactive”; with `Cc1cnc(C)c(C)n1`, “inactive”. Same read-out and setting: the value for `COc1cc(/C=C/c2ccccc2)cc(OC)c1` was “inactive”; that for `C/C=C(\C)C(=O)OC(C)(C)[C@H]1Cc2cc3ccc(=O)oc3cc2O1` was “inactive”; that for `C/C=C1/C[C@@H](C)[C@@](C)(O)C(=O)OCC2=CCN3CC[C@@H](OC1=O)[C@@H]23` was “inactive”. Same read-out and setting: the value for `CC(=O)OC[C@]1(OC(C)=O)C[C@@]23CC[C@H]4[C@@](C)(CCC[C@@]4(C)C(=O)O)[C@@H]2CC[C@@H]1C3` was “inactive”; that for `CS(C)(=O)=O` was “inactive”. With `CCOc1c2ccoc2nc2c(OC)c(OC)ccc12`, the Potency entry is “inactive”. Turning to `CC(=O)N1CCN(c2ccc(OCc3nn(C)c(C)c3-c3cccc4c(CCCOc5cc(C)c(Cl)c(C)c5)c(C(=O)O)n(Cc5cccnc5)c34)cc2)CC1`, the Potency entry is “inactive”. On the same count and under the same terms, with `CC(C)CC(=O)O` the entry was “inactive”.

The values are drawn from PubChem BioAssay (NCATS).
